Our source for the Potency values is PubChem BioAssay (NCATS).

Records with an inconclusive call do not appear. Entries that show only a call come without a potency. Activity calls are given as the source filed them. Calls come from the whole dose curve; as a rule, active = well fitted inhibition curve with a large enough effect; inconclusive = small, poorly fitted or top-dose-only effect; inactive = flat fitted curve, though single readings scatter.

In experiment [1] the target is Glutathione peroxidase 1 (Homo sapiens) (UniProt P07203). Nature of the experiment: Primary qHTS Assay for Inhibitors of Recombinant Selenoprotein Glutathione Peroxidase 1 (GPX1) (AID 1845191). Note: potency is the fitted concentration of half-maximal effect. A digest of the protocol: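 10 nM GPX1 + cpd, 30 min RT; start w/ 1 mM GSH, 0.5 mM cumene hydroperoxide, 0.5 mM NADPH, 100 nM GR, 0.01% BSA; buffer 50 mM Tris-HCl pH 7.5, 2 mM EDTA, 150 mM NaCl; Fl 340/450, 0 & 15 min.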
Sequence of Glutathione peroxidase 1 (Homo sapiens) (P07203 whole entry, looked up): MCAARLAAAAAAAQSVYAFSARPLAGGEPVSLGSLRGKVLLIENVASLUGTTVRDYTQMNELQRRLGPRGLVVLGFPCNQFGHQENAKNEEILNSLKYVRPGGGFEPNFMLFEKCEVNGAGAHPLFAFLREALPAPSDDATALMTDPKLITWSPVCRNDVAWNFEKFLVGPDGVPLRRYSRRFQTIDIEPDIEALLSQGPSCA
For orientation: qHTS replaces the single test concentration by a dilution series.

For experiment [2], the target named is Phospholipid hydroperoxide glutathione peroxidase GPX4 (Homo sapiens) (UniProt P36969). As to the kind of experiment: Primary qHTS Assay for Inhibitors of Recombinant Selenoprotein Glutathione Peroxidase 4 (GPX4) (AID 1845192). A digest of the protocol:
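NADPH consumption, followed by fluorescence at 340/450 nm between 0 and 15 min, reports GPX4 activity via coupled glutathione reductase (100 nM). Enzyme 200 nM was pre-exposed to compound 30 min; 0.5 mM cumene hydroperoxide and 1 mM GSH served as substrates.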
Note: nearly all actives have a fitted effect of over 65% in size.

Sequence of Phospholipid hydroperoxide glutathione peroxidase GPX4 (Homo sapiens) (P36969 whole entry, looked up): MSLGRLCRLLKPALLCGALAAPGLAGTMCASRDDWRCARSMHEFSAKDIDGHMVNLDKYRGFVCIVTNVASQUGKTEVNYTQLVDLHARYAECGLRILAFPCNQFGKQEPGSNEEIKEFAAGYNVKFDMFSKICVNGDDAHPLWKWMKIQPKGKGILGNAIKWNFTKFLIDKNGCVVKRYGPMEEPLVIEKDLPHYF

On to `CC(=O)OCC(=O)[C@@]1(O)[C@H](OC(C)=O)C[C@H]2[C@@H]3CCC4=CC(=O)C=C[C@]4(C)[C@@]3(F)[C@@H](O)C[C@@]21C`, for which the Potency result in experiment [1] and in experiment [2] was “inactive” each time. As to `NC(N)=NCCCCN=C(N)N`, the Potency entry in experiment [1] and in experiment [2] was “inactive” throughout. Turning to `CC(C)=CCNc1ncnc2c1ncn2[C@@H]1O[C@H](CO)[C@@H](O)[C@H]1O`, in experiment [1], the Potency entry was “inactive”. On to `Cc1ccc(O)cc1`, for which the Potency entry in experiment [1] and in experiment [2] was “inactive” throughout. With `Cc1ccc(C(C)OC(=O)C2(C)CCC(C(=O)O)C2(C)C)cc1` (centres undefined), the Potency result in experiment [1] and in experiment [2] was “inactive” each time. In the case of `CCN1CCN(C(=O)N[C@@H](C(=O)N[C@@H]2C(=O)N3[C@@H]2SC(C)(C)[C@H]3C(=O)O)c2ccccc2)C(=O)C1=O`, the Potency entry in experiment [1] and in experiment [2] was “inactive” throughout. Regarding `CCC[C@H](N[C@@H](C)C(=O)N1[C@H](C(=O)O)C[C@@H]2CCCC[C@@H]21)C(=O)OCC`, the Potency result in experiment [1] and in experiment [2] was “inactive” throughout. Take `CC(C)C(=O)OCc1cccc(OC(=O)[C@@H]2N3C(=O)[C@@H](NC(=O)Cc4ccccc4)[C@H]3SC2(C)C)c1`: in experiment [1], the Potency result was “inactive”. On to `CNC(=O)c1cnn(-c2nc(N)c3ncn([C@@H]4O[C@H](CO)[C@@H](O)[C@H]4O)c3n2)c1`, for which the Potency result in experiment [1] and in experiment [2] was “inactive” in each case.

Take `C/C(=C1\CCOC(=O)S1)N(C=O)Cc1cnc(C)nc1N`: the Potency result in experiment [1] and in experiment [2] was “inactive” each time. Regarding `CN(C)CCCOC1(Cc2ccccc2)CCCCCC1`, the Potency result in experiment [1] and in experiment [2] was “inactive” throughout. `CCC(C(=O)OCCN1CCOC(c2ccccc2)C1C)c1ccccc1` (centres undefined): the Potency entry in experiment [1] and in experiment [2] was “inactive” throughout.

As for `CCCc1c2oc(C(=O)O)cc(=O)c2cc2c(=O)cc(C(=O)O)n(CC)c12`, the Potency result in experiment [1] is “inactive”. Regarding `O=C(CO)[C@@H](O)[C@H](O)[C@@H](O)CO`, the Potency result in experiment [1] and in experiment [2] was “inactive” in each case. Turning to `CCCCC(=O)OCC(=O)[C@H]1[C@H](C)C[C@H]2[C@@H]3C[C@H](F)C4=CC(=O)C=C[C@]4(C)[C@@]3(F)[C@@H](O)C[C@@]21C`, the Potency entry in experiment [1] and in experiment [2] was “inactive” in each case. Regarding `C[C@@H](O[C@H]1OCCN(Cc2n[nH]c(=O)[nH]2)[C@H]1c1ccc(F)cc1)c1cc(C(F)(F)F)cc(C(F)(F)F)c1`, in experiment [1], the Potency result was “inactive”. Same read-out and setting: in the case of `O=C(O)c1ccccc1Nc1cc(Cl)ccc1C(=O)O` it was “inactive”. Take `CCOC(=O)c1cc(=O)c2c(OCC(COc3cccc4oc(C(=O)OCC)cc(=O)c34)OC(=O)[C@@H](N)CCCCN)cccc2o1`: the Potency entry in experiment [1] and in experiment [2] was “inactive” throughout. `CCO[C@H](Cc1ccc(OCCc2ccc(OS(C)(=O)=O)cc2)cc1)C(=O)O`: the Potency entry in experiment [1] and in experiment [2] was “inactive” throughout.

As for `CC(=O)Nc1ccc(S(=O)(=O)Nc2cc(C)on2)cc1`, the Potency result in experiment [1] and in experiment [2] was “inactive” in each case. `CN1CCC(=C2c3ccccc3CCc3cccnc32)CC1`: the Potency result in experiment [1] and in experiment [2] was “inactive” in each case. `CO[C@@]1(NC(=O)CSC[C@@H](N)C(=O)O)C(=O)N2C(C(=O)O)=C(CSc3nnnn3C)CS[C@@H]21`: the Potency in experiment [1] was 22.7 µM (active). Same read-out and setting: the same measure for `Fc1ccc(C(c2ccc(F)cc2)N2CCNCC2)cc1`: “inactive”. On to `OC(CCCN1CCCCC1)(c1ccccc1)c1ccccc1`, for which the Potency result in experiment [1] and in experiment [2] was “inactive” each time. Consider `Nc1c(I)cc(I)c(C(=O)N(CCC(=O)O)c2ccccc2)c1I`, for which the Potency result in experiment [1] and in experiment [2] was “inactive” throughout. Regarding `O=C(Oc1ccccc1)c1ccccc1O`, the Potency result in experiment [1] and in experiment [2] was “inactive” each time. For `CC(=O)N(c1onc(C)c1C)S(=O)(=O)c1ccc(N)cc1`, the Potency entry in experiment [1] and in experiment [2] was “inactive” in each case. In the case of `CCOC(=O)OCC/C(SC(=O)OCC)=C(\C)N(C=O)Cc1cnc(C)nc1N`, the Potency result in experiment [1] and in experiment [2] was “inactive” throughout.

With `CCC(=O)O[C@H]1[C@H](O[C@@H]2[C@@H](C)[C@H](O[C@H]3C[C@@](C)(OC)[C@@H](O)[C@H](C)O3)[C@@H](C)C(=O)O[C@H](CC)[C@@](C)(O)[C@H](O)[C@@H](C)C(=O)[C@H](C)C[C@@]2(C)O)O[C@H](C)C[C@@H]1N(C)C`, the Potency result in experiment [1] and in experiment [2] was “inactive” in each case. On to `O=C(OCC1(COC(=O)c2cccnc2)CCCC(COC(=O)c2cccnc2)(COC(=O)c2cccnc2)C1O)c1cccnc1`, for which the Potency result in experiment [1] was “inactive”.

As for `Cc1cc2nc3ccc(=[N+](C)C)cc-3sc2cc1N`, the Potency in experiment [1] is 28.6 µM (active).

Turning to `CCCC(=O)O[C@]1(C(=O)CCl)[C@@H](C)C[C@H]2[C@@H]3CCC4=CC(=O)C=C[C@]4(C)[C@@]3(F)C(=O)C[C@@]21C`, the Potency result in experiment [1] and in experiment [2] was “inactive” each time.

In the case of `CC1CCCCN1CCCOC(=O)c1ccc(OC2CCCCC2)cc1` (centres undefined), the Potency result in experiment [1] and in experiment [2] was “inactive” throughout.

As to `COc1cc(C(=O)NC2CCCNC2)cc(OC)c1OC` (centres undefined), the Potency in experiment [1] is 12.8 µM (active). For the compound `Cc1ncc(CO)c(CO)c1O`, the Potency entry in experiment [1] and in experiment [2] was “inactive” each time. For the compound `O=C(CCCCC(=O)Nc1c(I)cc(I)c(C(=O)O)c1I)Nc1c(I)cc(I)c(C(=O)O)c1I`, the Potency result in experiment [1] and in experiment [2] was “inactive” throughout. For `Nc1ccc2cc3ccc(N)cc3nc2c1`, the Potency result in experiment [1] and in experiment [2] was “inactive” in each case.
